Results as given in the supplement of paper PMC10849652.
Of roughly 8,800 targets only a part is listed; those with a hit were picked by preference. About 0.5% of all pairs of compound and target were hits.

UniProt Q9H0B6, sequence (Q9H0B6 whole entry, looked up): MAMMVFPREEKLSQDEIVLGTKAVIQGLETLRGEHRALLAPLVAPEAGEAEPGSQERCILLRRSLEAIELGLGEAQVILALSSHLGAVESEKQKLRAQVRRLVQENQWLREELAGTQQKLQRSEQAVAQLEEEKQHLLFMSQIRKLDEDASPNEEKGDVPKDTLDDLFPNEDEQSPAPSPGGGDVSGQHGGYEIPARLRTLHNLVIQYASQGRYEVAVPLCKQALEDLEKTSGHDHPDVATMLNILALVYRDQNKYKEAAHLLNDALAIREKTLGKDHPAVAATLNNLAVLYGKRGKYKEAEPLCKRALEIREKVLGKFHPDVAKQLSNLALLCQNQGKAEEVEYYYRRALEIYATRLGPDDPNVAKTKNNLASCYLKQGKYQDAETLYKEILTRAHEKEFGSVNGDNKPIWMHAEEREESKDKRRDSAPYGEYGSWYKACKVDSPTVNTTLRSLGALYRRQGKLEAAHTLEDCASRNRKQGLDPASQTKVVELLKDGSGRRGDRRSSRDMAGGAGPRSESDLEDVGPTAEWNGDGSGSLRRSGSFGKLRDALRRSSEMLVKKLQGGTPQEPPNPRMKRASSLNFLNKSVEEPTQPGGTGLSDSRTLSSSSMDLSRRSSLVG
UniProt Q09328, sequence (Q09328 whole entry, looked up): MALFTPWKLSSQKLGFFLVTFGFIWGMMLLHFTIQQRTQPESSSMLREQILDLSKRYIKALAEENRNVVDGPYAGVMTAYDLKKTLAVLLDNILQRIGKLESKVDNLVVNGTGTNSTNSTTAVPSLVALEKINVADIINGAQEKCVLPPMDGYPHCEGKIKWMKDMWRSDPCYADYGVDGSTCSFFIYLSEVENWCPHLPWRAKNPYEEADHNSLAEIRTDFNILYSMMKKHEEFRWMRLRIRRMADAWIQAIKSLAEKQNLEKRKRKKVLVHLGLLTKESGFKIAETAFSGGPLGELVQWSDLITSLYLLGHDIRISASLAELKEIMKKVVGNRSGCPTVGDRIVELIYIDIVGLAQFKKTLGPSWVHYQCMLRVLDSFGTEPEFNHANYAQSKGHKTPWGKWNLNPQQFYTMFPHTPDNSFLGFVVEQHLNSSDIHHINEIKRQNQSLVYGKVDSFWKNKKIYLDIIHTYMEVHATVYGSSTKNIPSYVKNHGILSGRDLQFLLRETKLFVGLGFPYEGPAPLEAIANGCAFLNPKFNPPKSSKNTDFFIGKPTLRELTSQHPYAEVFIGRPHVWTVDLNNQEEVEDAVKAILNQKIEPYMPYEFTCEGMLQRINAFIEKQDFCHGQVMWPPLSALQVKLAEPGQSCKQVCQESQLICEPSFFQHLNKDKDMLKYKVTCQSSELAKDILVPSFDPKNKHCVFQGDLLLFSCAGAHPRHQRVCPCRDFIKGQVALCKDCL
UniProt Q13163, sequence (Q13163 whole entry, looked up): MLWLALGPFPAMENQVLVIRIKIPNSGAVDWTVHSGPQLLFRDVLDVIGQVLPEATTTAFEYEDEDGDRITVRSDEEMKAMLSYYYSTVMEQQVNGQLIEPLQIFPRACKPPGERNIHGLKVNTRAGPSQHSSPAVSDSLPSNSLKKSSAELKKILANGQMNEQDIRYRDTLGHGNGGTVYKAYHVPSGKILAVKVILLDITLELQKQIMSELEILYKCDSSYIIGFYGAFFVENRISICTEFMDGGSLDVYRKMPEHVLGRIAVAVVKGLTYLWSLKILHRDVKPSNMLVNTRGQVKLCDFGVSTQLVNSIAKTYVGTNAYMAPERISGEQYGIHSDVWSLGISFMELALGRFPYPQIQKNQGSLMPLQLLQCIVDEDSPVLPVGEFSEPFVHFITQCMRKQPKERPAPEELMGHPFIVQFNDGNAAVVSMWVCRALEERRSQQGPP
UniProt Q9Y448, sequence (Q9Y448 whole entry, looked up): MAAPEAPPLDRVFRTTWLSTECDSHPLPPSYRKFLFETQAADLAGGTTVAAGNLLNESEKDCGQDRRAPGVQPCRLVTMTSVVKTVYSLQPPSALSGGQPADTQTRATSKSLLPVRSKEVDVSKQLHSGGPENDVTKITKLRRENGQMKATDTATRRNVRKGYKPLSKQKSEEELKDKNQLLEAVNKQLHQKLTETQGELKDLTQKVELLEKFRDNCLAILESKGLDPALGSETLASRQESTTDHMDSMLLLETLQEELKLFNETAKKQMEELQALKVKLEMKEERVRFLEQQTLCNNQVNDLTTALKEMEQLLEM
UniProt Q96EM0, sequence (Q96EM0 whole entry, looked up): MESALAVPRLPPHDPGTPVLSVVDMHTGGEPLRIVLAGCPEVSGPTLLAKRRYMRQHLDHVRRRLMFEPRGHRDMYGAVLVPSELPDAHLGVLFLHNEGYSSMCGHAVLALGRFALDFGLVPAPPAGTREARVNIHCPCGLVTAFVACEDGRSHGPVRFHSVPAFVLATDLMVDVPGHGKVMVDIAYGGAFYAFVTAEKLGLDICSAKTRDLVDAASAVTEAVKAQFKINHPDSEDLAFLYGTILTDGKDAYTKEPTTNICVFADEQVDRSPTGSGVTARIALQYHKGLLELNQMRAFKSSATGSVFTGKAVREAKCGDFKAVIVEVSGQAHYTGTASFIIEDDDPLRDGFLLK
UniProt Q9Y6X9, sequence (Q9Y6X9 whole entry, looked up): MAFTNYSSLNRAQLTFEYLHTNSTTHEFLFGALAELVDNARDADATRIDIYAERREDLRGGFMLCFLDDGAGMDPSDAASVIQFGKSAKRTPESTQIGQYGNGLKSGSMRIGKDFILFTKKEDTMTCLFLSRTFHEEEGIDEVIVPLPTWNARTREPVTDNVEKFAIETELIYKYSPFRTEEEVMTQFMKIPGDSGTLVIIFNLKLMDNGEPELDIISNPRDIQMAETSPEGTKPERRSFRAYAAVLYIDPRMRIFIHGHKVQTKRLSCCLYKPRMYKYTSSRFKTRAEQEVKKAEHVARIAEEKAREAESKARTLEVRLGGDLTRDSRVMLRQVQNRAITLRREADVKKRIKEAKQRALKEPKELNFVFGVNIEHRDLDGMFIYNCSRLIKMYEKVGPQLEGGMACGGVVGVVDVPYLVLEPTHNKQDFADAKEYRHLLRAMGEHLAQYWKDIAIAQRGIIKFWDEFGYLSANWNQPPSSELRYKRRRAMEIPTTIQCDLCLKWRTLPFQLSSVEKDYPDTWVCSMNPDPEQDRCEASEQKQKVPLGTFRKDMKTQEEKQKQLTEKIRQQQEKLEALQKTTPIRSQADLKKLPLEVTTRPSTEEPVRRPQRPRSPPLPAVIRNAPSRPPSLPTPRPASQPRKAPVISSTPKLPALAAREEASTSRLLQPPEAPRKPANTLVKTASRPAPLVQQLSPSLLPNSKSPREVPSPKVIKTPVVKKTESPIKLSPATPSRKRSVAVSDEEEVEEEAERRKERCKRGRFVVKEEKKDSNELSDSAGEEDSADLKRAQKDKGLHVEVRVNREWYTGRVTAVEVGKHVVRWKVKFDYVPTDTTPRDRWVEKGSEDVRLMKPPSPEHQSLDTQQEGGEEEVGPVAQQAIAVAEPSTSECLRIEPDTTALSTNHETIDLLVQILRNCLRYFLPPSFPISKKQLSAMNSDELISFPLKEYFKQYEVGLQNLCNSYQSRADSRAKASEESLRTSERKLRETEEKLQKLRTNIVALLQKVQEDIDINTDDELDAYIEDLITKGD
UniProt Q8WVR3, sequence (Q8WVR3 whole entry, looked up): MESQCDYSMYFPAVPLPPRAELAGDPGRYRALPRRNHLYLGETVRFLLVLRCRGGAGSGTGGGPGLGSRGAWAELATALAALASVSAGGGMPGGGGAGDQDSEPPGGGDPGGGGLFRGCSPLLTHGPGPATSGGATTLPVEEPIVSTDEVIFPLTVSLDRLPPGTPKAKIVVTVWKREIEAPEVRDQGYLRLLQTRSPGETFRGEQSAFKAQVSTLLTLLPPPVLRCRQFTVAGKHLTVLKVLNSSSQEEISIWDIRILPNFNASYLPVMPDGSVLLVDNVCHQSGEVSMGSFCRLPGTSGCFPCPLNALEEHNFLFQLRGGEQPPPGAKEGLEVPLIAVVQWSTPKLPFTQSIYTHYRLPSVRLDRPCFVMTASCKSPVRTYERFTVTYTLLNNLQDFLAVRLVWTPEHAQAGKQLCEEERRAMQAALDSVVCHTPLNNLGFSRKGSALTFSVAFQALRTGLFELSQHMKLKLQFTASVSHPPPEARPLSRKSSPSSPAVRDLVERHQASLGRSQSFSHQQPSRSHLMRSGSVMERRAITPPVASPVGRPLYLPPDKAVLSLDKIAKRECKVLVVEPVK
UniProt Q9UBU8, sequence (Q9UBU8 whole entry, looked up): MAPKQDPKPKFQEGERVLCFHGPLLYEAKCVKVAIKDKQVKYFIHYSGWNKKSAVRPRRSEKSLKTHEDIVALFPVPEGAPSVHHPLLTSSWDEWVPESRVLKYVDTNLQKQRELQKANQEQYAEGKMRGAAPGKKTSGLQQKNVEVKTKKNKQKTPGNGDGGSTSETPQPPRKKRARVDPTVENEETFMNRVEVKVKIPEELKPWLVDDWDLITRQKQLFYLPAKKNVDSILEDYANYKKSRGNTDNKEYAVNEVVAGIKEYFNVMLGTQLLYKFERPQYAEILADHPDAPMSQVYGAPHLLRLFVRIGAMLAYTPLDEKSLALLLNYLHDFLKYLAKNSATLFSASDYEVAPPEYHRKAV
UniProt Q9H8H3, sequence (Q9H8H3 whole entry, looked up): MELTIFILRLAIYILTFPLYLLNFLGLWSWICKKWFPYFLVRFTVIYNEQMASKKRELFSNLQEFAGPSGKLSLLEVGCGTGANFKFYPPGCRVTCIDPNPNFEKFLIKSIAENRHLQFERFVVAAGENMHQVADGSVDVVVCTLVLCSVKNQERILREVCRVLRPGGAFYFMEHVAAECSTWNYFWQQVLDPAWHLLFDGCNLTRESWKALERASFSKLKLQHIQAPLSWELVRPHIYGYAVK
UniProt Q15013, sequence (Q15013 whole entry, looked up): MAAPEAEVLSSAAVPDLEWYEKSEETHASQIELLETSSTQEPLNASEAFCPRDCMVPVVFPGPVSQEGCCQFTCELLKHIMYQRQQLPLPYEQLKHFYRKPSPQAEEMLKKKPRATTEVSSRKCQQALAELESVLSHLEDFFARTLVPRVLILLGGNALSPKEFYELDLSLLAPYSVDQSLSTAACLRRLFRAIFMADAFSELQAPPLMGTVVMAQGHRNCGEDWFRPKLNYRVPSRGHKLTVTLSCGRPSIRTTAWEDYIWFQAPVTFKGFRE

The targets below were run with CC1=C(C2=C(C=C1)C(=O)C3=CC=CC=C3N2CCCN)C (assay: log2 fold change, soluble protein after heating vs DMSO (PISA); higher = thermal stabilisation; K562 lysate, 10 uM; active = over 0.2 and 3.5 SD of the protein, either way, in both replicates (recomputed)).
How it was run: (§1)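 Thermal stability, expressed as log-two fold change relative to solvent controls, is given from duplicates. Crude K562 extract in PBS pH 7.4 with 1 mM MgCl2, at 1 mg/mL protein, was treated with 10 μM compound for 30 min and heated in aliquots for 3 min across 48°C-58°C. After pooling, adjustment to 0.5% NP-40 at 4°C and centrifugation at 21,000xg for 90 min, supernatant protein was measured by TMTpro 16plex LC-MS/MS with channel sums equalised.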
In the case of MAP2K1 (UniProt Q02750), the log2 fold change is reported as -0.04 (inactive).
For MORC2 (UniProt Q9Y6X9), the log2 fold change was -0.026 (inactive).
With KNSTRN (UniProt Q9Y448) the log2 fold change was -0.023 (inactive).
For MORF4L1 isoform 2 (UniProt Q9UBU8), the log2 fold change was -0.089 (inactive).
KIF2C (UniProt Q99661) was tested, and the log2 fold change was -0.004 (inactive).
In the case of MRPL30 isoform 2 (UniProt Q8TCC3), the log2 fold change is reported as -0.037 (inactive).
For L3HYPDH (UniProt Q96EM0), the log2 fold change was -0.001 (inactive).
MED16 (UniProt Q9Y2X0) was tested, and the log2 fold change was -0.01 (inactive).
For KIFC1 (UniProt Q9BW19), the log2 fold change was 0.004 (inactive).
In the case of MGAT5 (UniProt Q09328), the log2 fold change is reported as 0.005 (inactive).
With MICU2 (UniProt Q8IYU8) the log2 fold change was -0.004 (inactive).
With MAPKAPK3 (UniProt Q16644) the log2 fold change was -0.027 (inactive).
In the case of KIF4A (UniProt O95239), the log2 fold change is reported as -0.027 (inactive).
With MAP11 (UniProt Q8WVR3) the log2 fold change was -0.063 (inactive).
KLC2 (UniProt Q9H0B6) was tested, and the log2 fold change was -0.036 (inactive).
For MAP2K5 (UniProt Q13163), the log2 fold change was -0.208 (inactive).
For METTL7A (UniProt Q9H8H3), the log2 fold change was -0.055 (inactive).

What follows are targets tested with CC1=C(C=C(C=C1)NC(=O)C2=CC(=CC=C2)C(C)(C)C#N)NC3=CC4=C(C=C3)N=CN(C4=O)C in the same assay as above.
How it was run: as §1
In the case of MARK2 (UniProt E9PC69), the log2 fold change is reported as 0.024 (inactive).
In the case of MICU1 isoform 3 (UniProt Q9BPX6), the log2 fold change is reported as -0.028 (inactive).
MED12 isoform 2 (UniProt Q93074) was tested, and the log2 fold change was -0.005 (inactive).
In the case of LYAR (UniProt Q9NX58), the log2 fold change is reported as 0.016 (inactive).
MLH1 (UniProt P40692) was tested, and the log2 fold change was 0.014 (inactive).
In the case of MIPEP (UniProt Q99797), the log2 fold change is reported as -0.067 (inactive).
In the case of MAD2L1BP isoform 3 (UniProt Q15013), the log2 fold change is reported as 0.005 (inactive).
In the case of LIG4 (UniProt P49917), the log2 fold change is reported as 0.004 (inactive).
With MCUB (UniProt Q9NWR8) the log2 fold change was 0.443 (active).
In the case of MOCS1 isoform 8 (UniProt Q9NZB8), the log2 fold change is reported as 0.069 (inactive).
MAP3K4 (UniProt Q9Y6R4) was tested, and the log2 fold change was -0.006 (inactive).
In the case of MAPKAPK2 (UniProt P49137), the log2 fold change is reported as -0.056 (inactive).
With MAPK9 (UniProt P45984) the log2 fold change was 0.103 (inactive).
MCMBP isoform 2 (UniProt Q9BTE3) was tested, and the log2 fold change was 0.063 (inactive).
With MRPL15 (UniProt Q9P015) the log2 fold change was 0.032 (inactive).
In the case of MRPL10 isoform 2 (UniProt Q7Z7H8), the log2 fold change is reported as 0.025 (inactive).
With MORC3 (UniProt Q14149) the log2 fold change was -0.021 (inactive).
For LRRC40 (UniProt Q9H9A6), the log2 fold change was -0.073 (inactive).
With LARP4B (UniProt Q92615) the log2 fold change was -0.094 (inactive).
MAP1S (UniProt Q66K74) was tested, and the log2 fold change was 0 (inactive).
In the case of LTN1 isoform 3 (UniProt O94822), the log2 fold change is reported as -0.018 (inactive).
In the case of MCCC1 (UniProt Q96RQ3), the log2 fold change is reported as -0.006 (inactive).
With MAP2K1 (UniProt Q02750) the log2 fold change was 0.007 (inactive).
With MORC2 (UniProt Q9Y6X9) the log2 fold change was -0.037 (inactive).
For KNSTRN (UniProt Q9Y448), the log2 fold change was -0.032 (inactive).
In the case of MORF4L1 isoform 2 (UniProt Q9UBU8), the log2 fold change is reported as 0.01 (inactive).
In the case of KIF2C (UniProt Q99661), the log2 fold change is reported as 0.004 (inactive).
MRPL30 isoform 2 (UniProt Q8TCC3) was tested, and the log2 fold change was 0.02 (inactive).
In the case of L3HYPDH (UniProt Q96EM0), the log2 fold change is reported as 0.032 (inactive).
In the case of MED16 (UniProt Q9Y2X0), the log2 fold change is reported as -0.038 (inactive).
With KIFC1 (UniProt Q9BW19) the log2 fold change was 0.002 (inactive).
With MGAT5 (UniProt Q09328) the log2 fold change was -0.002 (inactive).
For MICU2 (UniProt Q8IYU8), the log2 fold change was 0.012 (inactive).
For MAPKAPK3 (UniProt Q16644), the log2 fold change was 0.082 (inactive).
KIF4A (UniProt O95239) was tested, and the log2 fold change was 0.004 (inactive).
MAP11 (UniProt Q8WVR3) was tested, and the log2 fold change was 0.014 (inactive).
For KLC2 (UniProt Q9H0B6), the log2 fold change was 0.012 (inactive).
For MAP2K5 (UniProt Q13163), the log2 fold change was 0.235 (inactive).
For METTL7A (UniProt Q9H8H3), the log2 fold change was 0.068 (inactive).
